Assay outcomes (PubChem)
Rows were chosen to be rich in hits. Some 12% of all compounds tested hit in one or more screens of this group.
HP1b binding inh = HP1-beta chromodomain-methylated histone interaction inhibition | P83916 | AlphaScreen HP1-beta / biotin-H3K9me3 peptide binding | Potency, µM (doses to about 114 µM), for the others: at the highest dose activity change, negative = inhibition, actives largely listed as inhibitors | hit rate 0.56% among 390,000 | AID 540317; note: nearly all actives have a fitted effect of over 70% in size
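AlphaScreen: HP1-beta (50 nM) preformed 30 min with biotin-H3(1-18)K9me3 peptide (50 nM) in PBS pH 7.4, 0.01% Tween-20. Compound added for 30 min at RT, then streptavidin donor/nickel chelate acceptor beads (10 ug/mL) for 30 min.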
Sfp inh = Sfp phosphopantetheinyl transferase inhibition; Biochemical Sfp PPTase activity, qHTS; Potency, µM, for the others: largest response in the series, negative = inhibition, hits mostly inhibitors; hit rate 3.5% among 310,000;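 note: the enzyme is Sfp with the accession as filed and its product quenches rhodamine fluorescence; 0% = enzyme reaction without inhibitor and -100% = no enzyme wells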
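After 15 min at room temperature with compound, 15 nM Sfp received 5 uM rhodamine-CoA plus 12.5 uM BHQ-2-ybbR (50 mM Hepes pH 7.6, 10 mM MgCl2). Rate came from the fluorescence difference over 30 min, ex 525/em 598 nm.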
JMJD2A Tudor = inhibitors of human JMJD2A Tudor domain. Potency, µM (doses to about 114 µM), for the others: top-dose activity change, negative = inhibition, usual class: inhibitors. O75164. AlphaScreen JMJD2A-Tudor / H3K4me3 peptide binding. hit rate 4.4% among 390,000. AID 504339; note: % is set by controls: 0 for no effect and ±100 for the full control effect; nearly all actives have a fitted effect of over 50% in size
G9a block = inhibitors of human histone lysine methyltransferase G9a | Q96KQ7 | G9a H3K9 monomethylation, AlphaScreen, 2 h | Potency, µM (doses to about 102 µM), inactives show at the top dose activity, negative = inhibition, actives largely listed as inhibitors | hit rate 8.8% among 350,000; note: % is set by controls: 0 for no effect and ±100 for the full control effect; nearly all actives have a fitted effect of over 75% in size
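Compounds were preincubated with 20 nM G9a for 15 min, after which biotinylated H3K9 peptide (500 nM) and SAM (20 uM) started a 2 h room-temperature reaction. Monomethylated product was quantified by antibody-based AlphaScreen chemiluminescence.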
BAZ2B inh = BAZ2B (human) inhibition. hit rate 4.4% among 360,000. Potency, µM (highest dose often 114 µM), for inactives: at the top dose activity change, negative = inhibition, hits mostly inhibitors. Q9UIF8. AlphaScreen BAZ2B-H3K14Ac peptide displacement; note: % is set by controls: 0 for no effect and ±100 for the full control effect; nearly all actives have a fitted effect of over 60% in size
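Multi-concentration screen (max 110 uM) measuring displacement of acetylated histone H3 peptide from BAZ2B by AlphaScreen, using 50 nM protein, 50 nM peptide and 10 ug/mL streptavidin donor plus Ni-chelate acceptor beads.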
L3MBTL1 block = blocks human L3MBTL1 | AID 485360 | hit rate 0.66% among 230,000 | AlphaScreen L3MBTL1–H3K9me1 peptide binding | Q9Y468 | Potency, µM (doses to about 57.1 µM), for the others: at the highest dose activity, negative = inhibition, most hits filed as inhibitors; note: % is set by controls: 0 for no effect and ±100 for the full control effect; nearly all actives have a fitted effect of over 60% in size
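AlphaScreen proximity signal between nickel-chelate acceptor and streptavidin donor beads (final 10 ug/mL) reports binding of 50 nM L3MBTL1 to 75 nM biotin-H3 K9me1 peptide; complex incubated with compounds 30 min at room temperature; cefsulodin titration as control.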
An asterisk follows results filed as active; ? = inconclusive; . = no result shown; [ ] = dose if it differs, or a comment. Calls come from the whole dose curve; as a rule, active = well fitted curve in the direction sought with a large enough effect; inconclusive = small, poorly fitted or top-dose-only effect, or another doubt; inactive = no such curve, though single readings can be large; an effect the other way counts as inactive or inconclusive. Potency is the fitted concentration of half-maximal effect.

SMILES	HP1b binding inh	Sfp inh	JMJD2A Tudor	G9a block	BAZ2B inh	L3MBTL1 block
CCN(CC)C(=O)CSc1nc(-c2ccccc2F)nc2c1Cc1c(CO)cnc(C)c1O2	5%	.	-18%	?	?	.
COC(=O)c1ccc(NC(=O)CSc2nnc(C)n2-c2ccccc2)cc1	16%	-27%	-15%	-48%[59 µM]	-6%	.
CCCCN(CC)CCNC(=O)c1c(C)oc2ncnc(N3CCOCC3)c12	15%	.	-11%	-2%[59 µM]	9%[57.1 µM]	.
COc1ccc(Cl)cc1NC(=O)CNCc1cccs1	?	-10%	4.5µM*	1%	71µM*	.
CCN(Cc1ccccc1)C(=O)C1CCN(CC2CC=CCC2)CC1 (configuration not stated)	?	9%	3.2µM*	7.9µM*	?	6%
N#Cc1nc(COc2ccc(F)cc2)oc1NCCN1CCOCC1	26%	11%	-22%	79µM*	?	.
O=C(Nc1nnc(SCCN2CCOCC2)s1)C1CC(=O)N(c2ccc(F)cc2)C1 (configuration not stated)	23%	-21%	-24%	45µM*	-30%	.
CC(=O)c1cccc(NC(=O)Cn2cnc3c2c(=O)n(C)c(=O)n3C)c1	23%	.	-5%	-7%[59 µM]	4%	.
Cc1cc(=O)n2c3c(sc2n1)C(=O)N(Cc1ccccc1)C3=O	.	13µM*	.	6.3µM*	-2%	-3%
O=C(O)c1ccc2nc(-c3ccco3)c(-c3ccco3)nc2c1	?	7.9µM*	25µM*	-123%[12.7 µM]	10µM*	2.2µM*
CCc1c(C)c2cc3c(c(C)c2oc1=O)OCN(CCc1ccc(OC)c(OC)c1)C3	31%	.	-17%	1%[59 µM]	-18%	.
COc1cc(/C=C2/NC(=O)N(Cc3ccccc3F)C2=O)ccc1Oc1ccc([N+](=O)[O-])cn1	21%	11%	1%	-7%[59 µM]	-2%	4%
O=C(c1cnccn1)N1CCC2(CC1)CCN(c1ccccn1)CC2	.	15%	.	-3%[12.7 µM]	.	.
COc1ccc(S(=O)(=O)N/N=C\c2ccccc2F)cc1	41%	9%	-3%	40µM*	-2%	.
CCOC(=O)CSc1nnc2n(-c3ccccc3)c(=O)c3c4c(sc3n12)COC(C(C)C)C4 (configuration not stated)	51%	.	-2%	-30%[59 µM]	0%	.
Cc1c(Cl)c(C(=O)NNC(=S)NCc2ccco2)nn1C	23%	17%	-26%	?	14%	25%
CCn1c(C)nc2cc(C(=O)NNC(=S)Nc3ccccc3)ccc21	28%	19%	-10%	45µM*	0%	3%
CCCC(=O)N(c1ccc2oc(C)c(C(C)=O)c2c1)S(=O)(=O)c1ccc(C(=O)O)cc1	-3%	12%	-14%	35µM*	-2%	.
CCc1ccc(-n2c(=O)c3sc4ccccc4c3n(CC(=O)NC3CCCC3)c2=O)cc1	36%	.	-6%	-3%[59 µM]	-14%	.
Cc1cc(O)c(C(=O)Nc2cccc(Cl)c2)c(=O)n1C	41%	15%	0%	50µM*	-5%	.
O=C(Oc1ccc(/C=N/Nc2ccccc2)cc1)c1ccccc1	16%	-14%	2%[57.1 µM]	-5%[0.0925 µM]	-11%	-7%
O=C(Nc1ccc(C(=O)O)cc1)/C(=C\c1ccco1)NC(=O)c1ccco1	3%	-6%	-23%	50µM*	18%	.
COc1cc(-c2cc(OC)c3c(C)oc(C)c3c(=O)c2)ccc1OC(=O)c1cccc(Cl)c1	2%	.	?	-53%[59 µM]	79µM*	.
O=C(O)CCCCCN1C(=O)/C(=C/c2ccncc2)SC1=S	19%	-14%	-6%	79µM*	-21%	5%
C=CCSC(=S)NC1CCS(=O)(=O)C1 (configuration not stated)	31%	-21%	-1%	50µM*	9%	-5%
SMILES	HP1b binding inh	Sfp inh	JMJD2A Tudor	G9a block	BAZ2B inh	L3MBTL1 block
Cc1ccc2c(c1)c1c3n2CCN(CC(O)CNC(C)C)C3CCC1 (configuration not stated)	0%	6%	?	?	?	-6%
Cc1ccc(N2CC(C(=O)N3CCC(C(=O)Nc4nnc(C(C)C)s4)CC3)CC2=O)cc1 (configuration not stated)	-14%	-14%	-4%	45µM*	12%	.
O=C(O)c1cccc2cc(-c3ccccc3)oc(=O)c12	32%	11%	-14%	2%	-8%	.
CS(=O)(=O)Nc1ccc(-c2nc3ccccc3s2)cc1	26%	.	-13%	?	-13%	.
O=C(CSc1nnnn1-c1ccc(F)cc1)NNC(=O)c1ccco1	55%	14%	-5%	8%	-37%	.
O=C(NC1CCCCCC1)c1ccco1	16%	17%	?	45%	-23%	.
Cc1ccccc1-n1c(SCC(=O)N2CCC(C(=O)O)CC2)nnc1-c1ccncc1	53%	12%	-6%	-1%	29%	-1%
COc1cccc(-c2nc(NCCN3CCOCC3)c3ccccc3n2)c1	.	9%	.	2%[0.501 µM]	.	.
COCCN(C(=O)CSc1nn(-c2ccc(F)cc2)c(=S)s1)c1c(N)n(CC(C)C)c(=O)[nH]c1=O	21%	.	-12%	8.9µM*	9%	-4%
Oc1ccc(NC(=S)N=Nc2c(O)[nH]c3ccc(Br)cc23)cc1	?	-14%	32µM*	?	20µM*	.
O=C(NNS(=O)(=O)c1ccccc1[N+](=O)[O-])c1ccc(O)cc1	?	7%	5.6µM*	?	50µM*	.
CN(C)c1ccc(N=Nc2ccccc2Br)cc1	5µM*	-3%	10µM*	3.5µM*	4.5µM*	.
O=[N+]([O-])c1ccc(-c2ccc(/C=N/O)o2)cc1	5%	0%	-23%	?	-32%	-10%
Cc1ccc(-n2cccc2C(=O)NS(=O)(=O)c2ccc(C)cc2)cc1	50%	-9%	-18%	-37%	-34%	-2%
COc1ccc(O[C@H]2C=C[C@@H](c3ccccc3)O[C@H]2CO/N=C2/[C@H]3O[C@@H]3[C@@H](O)[C@H]3[C@H]2CCn2c(=O)n(-c4ccccc4)c(=O)n23)cc1	.	12%	.	.	.	.
N#Cc1ccc2c(c1)C[C@]1(CCCCN3C(=O)c4ccccc4C3=O)OC3=C(C(=O)OC4(CCCCC4)C3)C2O1	.	3%	.	19%[2.33 µM]	-7%[22.9 µM]	.
Nc1nc2c(c(=O)[nH]1)C(c1ccccc1)C1=C(N2)c2ccccc2C1=O (configuration not stated)	2%	?	-6%	?	?	.
COc1ccc(-c2cc(OC(=O)c3cccc(C)c3)c3c(C)oc(C)c3c(=O)c2)cc1	26%	.	?	7.9µM*	?	.
C=C(C)C(=O)Nc1cccc(C2=NOC3(C2)C[C@@H](C(N)=O)N(C(=O)CCCCC)C3)c1 (some centres not stated)	1.6µM*	11%	1.8µM*	?	1.4µM*	.
Cc1ccc(NC(=O)c2nc(S(C)(=O)=O)ncc2N(Cc2ccc(C(C)(C)C)cc2)Cc2ccco2)cc1C	22%	.	-19%	-10%[59 µM]	-25%	.
